From ChEMBL document CHEMBL3433997, “St. Jude Leishmania screening dataset” (2016) come the findings set out here.

What all share (assay type): functional
For experiment [1], the target named is Solute carrier family 2, facilitated glucose transporter member 1 (Homo sapiens) (UniProt P11166). The experiment is described as follows: ST_JUDE_LEISH: Cytotoxicity at 2uM final concentration against transgenic Leishmania Mexicana promastigotes LmGLUT1 that are glucose transport deficient and complemented with the human glucose transporter GLUT1. Activity is measured by DNA content using SYBR green in vitro.

Experiment [2] concerns the target Hexose transporter 1 (Plasmodium falciparum) (UniProt O97467). The experiment is described as follows: ST_JUDE_LEISH: Cytotoxicity at 2uM final concentration against transgenic Leishmania Mexicana promastigotes LmPfHT that are glucose transport deficient and complemented with the Plasmodium falciparum hexose transporter. Activity is measured by DNA content using SYBR green in vitro.

Experiment [3] deals with Glucose transporter (Leishmania mexicana) (UniProt O61059). The experiment is described as follows: ST_JUDE_LEISH: Cytotoxicity at 2uM final concentration against transgenic Leishmania Mexicana promastigotes LmGT2 that are glucose transport deficient and complemented with the L. Mexicana glucose transporter 2. Activity is measured by DNA content using SYBR green in vitro.

Solute carrier family 2, facilitated glucose transporter member 1 (Homo sapiens), sequence (P11166 whole entry): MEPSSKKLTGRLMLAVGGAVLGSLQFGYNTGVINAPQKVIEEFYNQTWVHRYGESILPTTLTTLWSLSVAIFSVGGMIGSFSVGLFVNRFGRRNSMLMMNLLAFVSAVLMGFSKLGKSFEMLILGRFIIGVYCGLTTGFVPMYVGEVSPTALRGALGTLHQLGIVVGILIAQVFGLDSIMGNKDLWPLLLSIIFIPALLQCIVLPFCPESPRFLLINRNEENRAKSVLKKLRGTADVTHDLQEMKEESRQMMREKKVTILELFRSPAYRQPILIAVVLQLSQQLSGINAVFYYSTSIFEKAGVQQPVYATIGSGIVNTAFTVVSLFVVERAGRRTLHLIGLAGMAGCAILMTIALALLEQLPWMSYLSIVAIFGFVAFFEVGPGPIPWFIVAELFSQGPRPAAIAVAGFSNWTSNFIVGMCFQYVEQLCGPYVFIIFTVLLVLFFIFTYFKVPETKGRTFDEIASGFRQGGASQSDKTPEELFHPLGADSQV

As for `O=C(N[C@H]1CCN(Cc2ccc(OCCN3CCNCC3)c(Br)c2)C1)c1ccc(Cl)c(Cl)c1`, the inhibition in experiment [1] is 0.35%; in experiment [2], 0.16%; in experiment [3], 1.51%.

Turning to `CCCCC(=O)N(CCOC)Cc1ccc(-c2ccc(CNCCC)cn2)cc1`, the inhibition amounted to 7.95% in experiment [1], 6.86% in experiment [2] and 5.46% in experiment [3].

With `Cc1ccc2[nH]c(C)cc(=NN=Cc3cccc(F)c3)c2c1`, the inhibition in experiment [1] worked out at 5.05%; in experiment [2] it was 7%; in experiment [3] it was 3.38%.

Regarding `CCOc1cc(C)ccc1N1CCN(CCN2CCC(NC(=O)c3ccc(-c4ccc(C#N)cc4)cc3)CC2)CC1`, the inhibition came out at 1.65% in experiment [1], 1.91% in experiment [2] and 2.27% in experiment [3].

For the molecule `COc1ccc(N2CCN(CCCCNC(=O)c3ccc(/C=C/c4ccc(Cl)c(Cl)c4)cc3)CC2)c(OC)c1`, the inhibition is -0.28% in experiment [1], 1.71% in experiment [2] and 2.02% in experiment [3].

In the case of `CCCCCC(=O)NCC(NCCCNc1cc(=O)c2ccccc2[nH]1)c1cc(Br)cc(Br)c1` (stereo unspecified), the inhibition in experiment [1] was found to be 5.16%; in experiment [2], 2.44%; in experiment [3], 5.39%.

As to `COCc1nc(N)nc(N)c1-c1ccc(Cl)c(Cl)c1`, the figures for the inhibition in experiment [1], in experiment [2] and in experiment [3] were -0.03%, 0.2% and 0.08%, respectively.

Consider `CC(=O)c1ccc(-c2ccc(C(=O)NCCCCN3CCC(c4ccc5c(c4OCC(N)=O)CCCC5)CC3)cc2)s1`, for which the inhibition amounted to 1.36% in experiment [1], 0.76% in experiment [2] and 1.72% in experiment [3].

On to `O=C(Nc1ccc(OC2CCN(Cc3ccsc3)C2)c(Cl)c1)c1cccs1` (stereo unspecified), for which the values for the inhibition in experiment [1], in experiment [2] and in experiment [3] were 2.98%, 3.61% and 2.52%, respectively.

In the case of `CCOC(=O)CNCC(=O)c1ccc(OCc2ccccc2)cc1`, the inhibition in experiment [1] was 1.94%; in experiment [2], 0.64%; in experiment [3] it was 2.44%.

Consider `CC1(C(=O)Nc2ccc([N+](=O)[O-])cc2O)CC2c3ccccc3C1c1ccccc12` (stereo unspecified), for which the figures for the inhibition in experiment [1], in experiment [2] and in experiment [3] were 2.18%, 3.79% and 0.74%, respectively.

As to `COc1ccc(-c2ccc(NC(=O)c3cccc(Cl)c3)cc2)cc1CN1CCC(O)CC1`, the inhibition stood at 14.6% in experiment [1], 15.5% in experiment [2] and 12.4% in experiment [3].

As for `CN(Cc1ccccc1)C(=O)c1nn(CCCN2CCC(N3CCCC3)CC2)cc1-c1ccc(Cl)c(Cl)c1`, the inhibition stood at 27.6% in experiment [1], 13.7% in experiment [2] and 1.65% in experiment [3].

Consider `COc1cccc(OC)c1C(=O)Nc1cccc(-c2nn3ccccc3c2-c2ccnc(Nc3cccc(F)c3)n2)c1`, for which the values for the inhibition in experiment [1], in experiment [2] and in experiment [3] were 6.78%, 9.03% and 4.91%, respectively.

In the case of `COc1ccc(-c2ccc(NC(=O)c3ccc(Cl)cc3)cc2)cc1CN(C)CCN(C)C`, the inhibition in experiment [1] turned out to be 9.47%; in experiment [2], 4.95%; in experiment [3], 2.75%.

For the molecule `Cc1nc(C)c(-c2ccc(-c3ccc(F)cc3)cc2)c(O)c1Cl`, the inhibition was 1.77% in experiment [1], 2.48% in experiment [2] and 0.55% in experiment [3].

Regarding `Cc1ccc(Nc2ccnc3cc(-c4nccs4)ccc23)cc1C(O)c1ccccc1` (stereo unspecified), the results for the inhibition in experiment [1], in experiment [2] and in experiment [3] were 3.59%, 2.96% and 3.72%, respectively.

In the case of `Cc1cc(N(C)C)nc(Nc2ccc(NC(=O)C3CCCCC3)cc2)n1`, the inhibition in experiment [1] amounted to 5.14%; in experiment [2], 5.64%; in experiment [3], 3.75%.

Regarding `Cc1cc(C(=O)Nc2ccc3c(c2)CCN3C2CCN(Cc3cccc4cc[nH]c34)C2)no1` (stereo unspecified), the inhibition was found to be 2.23% in experiment [1], 1.71% in experiment [2] and 3.09% in experiment [3].

For `CCOC(=O)C1=C(C)NC2=C(C(=O)C(C(=O)OC)C(C)C2)C1c1cc(Br)c(OCC)c(OC)c1` (stereo unspecified), the values for the inhibition in experiment [1], in experiment [2] and in experiment [3] were 8.37%, 6.84% and 6.67%, respectively.

With `CN1CCCN(c2ccnc3cc4c(cc23)N(C(=O)c2ccc(Cl)c(Cl)c2)CC4)CC1`, the inhibition in experiment [1] came out at 0.8%; in experiment [2], 1.89%; in experiment [3] it was 1.54%.

As for `COc1ccc2nccc([C@@H](O)CN3CCC(NCc4ccc5c(c4)NC(=O)CS5)CC3)c2c1`, the inhibition in experiment [1] is 1.65%; in experiment [2], 4.15%; in experiment [3] it was -0.16%.

In the case of `CC(Cc1ccc(CNC(=O)NCc2ccc(CC(C)NCCc3cccc(Cl)c3)cc2)cc1)NCCc1cccc(Cl)c1` (stereo unspecified), the inhibition in experiment [1] is 82.9%; in experiment [2], 79%; in experiment [3], 18.9%.

Take `O=C(Nc1ccc(Cl)cc1)Nc1cccc(-c2cc(CNCCc3ccccc3)oc2-c2ccncc2)c1`: the inhibition is 5.78% in experiment [1], 2.56% in experiment [2] and 3.77% in experiment [3].

Turning to `CCN(CC)CCN(Cc1ccc(-c2ccc(C(F)(F)F)cc2)cc1)C(=O)Cn1c(CCc2ccc(F)c(F)c2F)nc(=O)c2ccccc21`, the inhibition in experiment [1] amounted to 8.82%; in experiment [2], 7.31%; in experiment [3], 10.2%.

As to `Cc1ccc(NC(=O)c2ccc(NCCCN(C)Cc3ccccc3)c([N+](=O)[O-])c2)cc1F`, the inhibition in experiment [1] was found to be 8.67%; in experiment [2] it was 3.73%; in experiment [3], 2.68%.

For `COc1cc2c(cc1S(=O)(=O)c1ccc(COc3ccc(C(F)(F)F)cc3)cc1)CNCC2`, the inhibition in experiment [1] was -1.59%; in experiment [2] it was -0.71%; in experiment [3] it was -1.92%.

As to `CCc1ccc(CN2CCC(NC(=O)c3cc(-c4ccc(N(C)C)cc4)cs3)C2)cc1` (stereo unspecified), the results for the inhibition in experiment [1], in experiment [2] and in experiment [3] were 1.27%, 4.08% and 6.01%, respectively.

Regarding `C=CCc1c(C(=O)NCC23CC4CC(CC(C4)C2)C3)nc2ccccc2c1O`, the values for the inhibition in experiment [1], in experiment [2] and in experiment [3] were -2.74%, 0.27% and 3.24%, respectively.

Take `OCC1CCN(Cc2ccc(-c3cccc(-c4nc5cc(F)ccc5[nH]4)c3)cc2)CC1`: the inhibition in experiment [1] is -1.93%; in experiment [2], -1.06%; in experiment [3], -1.42%.

Regarding `Nc1nc(N)c2c(CCc3ccc4ccccc4c3)cccc2n1`, the inhibition in experiment [1] was 3.27%; in experiment [2] it was 1.63%; in experiment [3] it was -1.66%.

Consider `CN1CCC(N2CCN(c3ccc4c(=O)nc(CCc5cccc(F)c5F)n(CC(=O)N(C)Cc5ccc(-c6ccc(C(F)(F)F)cc6)cc5)c4n3)CC2)CC1`, for which the inhibition is -0.12% in experiment [1], 0.33% in experiment [2] and 6.67% in experiment [3].

For orientation: inhibition means the relative decrease from the control value, in per cent.
